Measured values as given in ChEMBL document CHEMBL3988442, “University of Dundee, Small-Polar-MMV Screening Library” (2021).
The whole screen tested about 53,000 compounds, of which about 900 (1.7%) showed an effect of 50% or more. This is one part of a sample in which strong results are shown more often than they occur.

system: Mycobacterium tuberculosis; experiment: Cornell - Phenotypic assay to identify agents that inhibit growth of Mycobacterium tuberculosis; type: functional; set-up: scale not given: direction of the effect not stated beside the values; conditions: 10 mM as filed; unlikely as a test dose

Row | Compound | Percent Effect [%]
1 | O=C(C1CCCC1)N1CCCC1c1nnc2n1CCCCC2 (stereo not drawn) | -1.073
2 | COc1cccc(-c2cccc(N3CCC(N[C@@H]4CCOC4)CC3)c2)c1 | 39.62
3 | Cc1ccc(N2N=C(C(N)=O)S(=O)(=O)c3cccnc32)cc1 | 106.9
4 | Cn1cc(C(=O)N2CCO[C@@H]3CN(C4CCC4)C[C@@H]3C2)cn1 | 3.925
5 | COc1ccc(C2SCC(=O)Nc3n[nH]cc32)c(OC)c1OC (stereo not drawn) | -14.08
6 | O=C(c1cc(C2CCCC2)no1)N1CC(O)C1 | 18.4
7 | Cc1ccc(F)cc1C(=O)N1CCOCC12CCCC2 | 20.33
8 | CCOc1ccc(NC(=O)NCCS(=O)(=O)CC)cc1C | 60.38
9 | CCOc1ccc(NC(=O)Cn2cc(I)cn2)cc1 | 8.752
10 | Cc1cc(=O)n(CC(=O)Nc2ccc(Cl)cc2)nc1C | 13.93
11 | CS(=O)(=O)c1snnc1C1CCN(Cc2cccc(O)c2)CC1 | -3.307
12 | COC(=O)CC(c1ccc(OC)c(OC)c1OC)c1c(O)n[nH]c1C (stereo not drawn) | 39.76
13 | CC(=O)Nc1ccc(F)c(S(=O)(=O)NC(C)(C)C)c1 | 40.62
14 | Cc1nc(C)n(CC2CCCCN2Cc2cn3ccccc3n2)n1 (stereo not drawn) | -36.82
15 | Cl.O=C1NC2(CCNCC2)CC1c1ccccc1 (stereo not drawn) | 100.2
16 | Cc1ncc(C(=O)OCC2CCN(c3ccccc3)C2)s1 (stereo not drawn) | -13.58
17 | OCCc1cc(C2CCCN2c2ncccn2)n[nH]1 (stereo not drawn) | 5.746
18 | COC(=O)Nc1cccc(C(=O)N(C)Cc2cccc(O)c2)c1 | 16.47
19 | NC(=O)c1cc2c(nc1Oc1ccccc1CN1CCCCC1)CCC2 | 23.43
20 | Nc1nccc(C2CN(Cc3ccc(-c4ccccc4C(=O)O)o3)C2)n1 | 40.18
21 | COCc1cc(N(C)Cc2c(C)nn(C)c2C)n2nccc2n1 | -21.67
22 | CCCc1ccc(OC23CCCN(CC2)C3)c(OC)c1 (stereo not drawn) | 51.62
23 | CC1(C)OC(=O)N(CC(=O)N2CCC(c3ccccc3F)C2)C1=O (stereo not drawn) | 22.76
24 | Cc1cnc(CCNC(=O)NCCc2ccc(O)cc2)s1 | 16.98
25 | CCNC(=O)NC(=O)CNC(C)(C)c1ccc2c(c1)OCCO2 | 27.43
26 | Cc1ccc(CN2CCC3(CCCN3C(=O)C(C)C)CC2)o1 | -8.279

Row | Compound | Percent Effect [%]
27 | CCc1nccn1C1CCCN(C(=O)c2csc(COC)n2)C1 (stereo not drawn) | 19.86
28 | Cc1ccc(-c2nc(CN3CC(n4nc(C)cc4C)C3)no2)cc1 | 102.5
29 | CCNC(=O)C1(CC2CC(c3ccccc3OC)=NO2)CCOCC1 (stereo not drawn) | -45.09
30 | CCCn1cc(Cl)c(C(=O)N2C[C@H]3C[C@H](OC)C[C@H]3C2)n1 | 4.304
31 | O=C(c1ccc(F)cc1F)N(CC(F)(F)F)C1CCOCC1 | 37.88
32 | CC(C)c1cc(N2CCC(N)CC2)n2nccc2n1 | 24.37
33 | O=C(CCC(=O)N1CCC(Oc2ncccc2Br)CC1)c1ccccc1 | 95.35
34 | Cc1nnc(NCc2ccc(Cl)cc2)o1 | 21.04
35 | COc1cc(N2CCC3(CC2)CN(C)C(=O)CO3)ncn1 | -14.83
36 | c1csc(N2CCCN(c3ncnc4sccc34)CC2)n1 | 9.712
37 | CN(C(=O)NC1CC1)C1CCN(c2ccc(Cl)cc2)CC1 | 17.37
38 | Cc1nc(N2CCOCC2)nc2c1CCN(C(=O)C1CCCCC1)CC2 | 34.6
39 | CCS(=O)(=O)N1CC(c2nc(-c3ccsc3)no2)C1 | -31.96
40 | FC(F)c1nnc2ccc(N3CCC4(CCOC4)C3)nn12 (stereo not drawn) | 23.66
41 | COC[C@@]12CCO[C@@H]1CCN(C(=O)Cc1ccccc1C)C2 | 7.914
42 | Oc1cc(C2CCCN(Cc3cccs3)C2)nc(-c2ccccn2)n1 (stereo not drawn) | 76.98
43 | Cc1cnn(C2CN(Cc3nc(-c4ccccc4C)no3)C2)c1 | -13.18
44 | COCC(=O)NCc1ccc(-c2ccccc2C(=O)O)cn1 | 56.05
45 | Cc1cc(C)n(CCNCc2cc(-c3ccc(Cl)cc3)c[nH]c2=O)n1 | -2.359
46 | Cn1c(C(=O)N2CCC(CC(N)=O)CC2)c(Cl)c2ccccc21 | -5.817
47 | CNC(=O)C(C)CN(C)C(=O)Nc1cc(F)cc(Br)c1 (stereo not drawn) | 72.87
48 | CC(=O)N1CCCC(c2ccc(C(=O)NC3CCCC3)cn2)C1 (stereo not drawn) | -27.02
49 | Cc1ccc(C(=O)NS(=O)(=O)c2ccc3c(c2)OCCCO3)o1 | -1.542
50 | CC(=O)OC1CN(c2nc3c(C(F)(F)F)cccc3s2)C1 | 5.311
51 | Cc1c[nH]nc1C1CCCN1Cc1ccncc1 (stereo not drawn) | 14.55
52 | CCc1nnc(CS(=O)(=O)c2ccc(C)c(C)c2)n1C | -14.67

Row | Compound | Percent Effect [%]
53 | Cc1nc[nH]c1CN1CCCC12CCN(c1nc3ccccc3s1)CC2 | -4.142
54 | O=C(CC1=CSC2=NCCCN12)N1CCCCCC1c1ccco1 (stereo not drawn) | -8.894
55 | CC(=O)N1CCN([C@@H]2CN(C(=O)c3ccccc3C)C[C@H]2O)CC1 | -3.259
56 | CN(CCc1nccs1)C(=O)C1(C#N)CCCCC1 | 25.08
57 | Cn1ccc(NC(=O)Cc2ccccc2F)n1 | -2.791
58 | CC(C)Cc1cc(NC(=O)c2n[nH]c3ccccc23)n(C)n1 | 15.6
59 | O=C(Cc1c[nH]c2ccccc12)N1CCN(C(=O)c2ccoc2)CC1 | -1.862
60 | Cn1cc(Br)c(C(=O)NCCn2cc(Br)cn2)n1 | 8.473
61 | Cc1nc2c(NC(CC(C)(C)C)c3cccnc3)ncnc2o1 (stereo not drawn) | -7.649
62 | O=C(c1cc(C2CC2)on1)N1CCC(Oc2ncccc2Cl)CC1 | 82.03
63 | O=C(c1n[nH]c2ccccc12)N1CCCC1c1noc(C2CC2)n1 (stereo not drawn) | 50.46
64 | CC(O)CN1CC(C)(C)CN(C(=O)CCc2ccccc2)CC1=O (stereo not drawn) | 4.925
65 | CCc1noc(CN(Cc2cccs2)CC2CCCO2)n1 (stereo not drawn) | -2.113
66 | Cc1csc(C(Cc2ccsc2)NC(=O)c2cc(=O)n(C)c(=O)n2C)n1 (stereo not drawn) | -13.69
67 | N#CCCCn1nnnc1Cc1ccc(Br)cc1 | 19.45
68 | CN(C)[C@@H]1CN(Cc2cccnc2)C[C@H]1c1cn(C)c2ccccc12.Cl | 6.134
69 | O=C(CN1CC(c2nc(-c3ccco3)no2)C1)NCc1ccc(F)cc1.O=C(O)C(=O)O | 26.13
70 | CCC(C)N(C)C(=O)Nc1ccc(N2CCSCC2)cc1C (stereo not drawn) | 109
71 | CN(C)S(=O)(=O)c1ccc(-c2nc(C#N)c(NC(C)(C)C)o2)o1.Cl | 104.3
72 | Cc1cc(CNC(=O)N2CCOC(c3ccccc3Cl)C2)no1 (stereo not drawn) | -0.6476
73 | Cc1cc(NCc2ccc(CO)cc2)n2nc(C)cc2n1 | -38.88
74 | CC(C)COCCCNC(=O)c1cccnc1N1CCOCC1 | 3.314
75 | c1ccc(CN2CCC(Nc3ncnc4c3CCNCC4)C2)cc1 (stereo not drawn) | 21.59
76 | COc1cc([C@@H]2N[C@H](c3nccs3)Cc3ccsc32)cc(OC)c1OC | 44.3
77 | Cc1cc(N(C)C)nc(C2(C)CCCN2C(=O)c2cncnc2C)n1 (stereo not drawn) | -9.352
78 | CCCn1cc(C(=O)N2CCCC(Cc3nccs3)C2)cn1 (stereo not drawn) | -22.26

Row | Compound | Percent Effect [%]
79 | COc1ccc(OC)c(C2CCN(Cc3nc(C)n4ccccc34)C2)c1 (stereo not drawn) | 51.45
80 | COc1ccc(OCc2cc(C(=O)N3CCOCC3)n[nH]2)c(Cl)c1 | 19.45
81 | COCCN(Cc1ccco1)Cc1nc(-c2ccccc2)no1 | -9.832
82 | CC(C)NC(=O)N1CCC[C@H]1C(=O)NCCCc1cccc(F)c1 | -6.686
83 | Cc1cc(N(C)Cc2ccsc2)n2nc(C)c(C)c2n1 | 80.58
84 | Cc1noc(C)c1S(=O)(=O)N1CCc2nc(C3CCNCC3)ncc2C1.Cl | 6.846
85 | CC(NC(=O)NCCNc1ccccn1)c1cccs1 (stereo not drawn) | -14.12
86 | Cc1nc(C)c2c(n1)CCN(Cc1ccco1)CC2 | -0.9283
87 | COC(=O)c1ccoc1CN(C)CC(=O)NC1CC1 | 9.025
88 | Cl.Nc1cccnc1N1CCCCCC1 | 72.92
89 | COC(=O)N1CC2=CC(C)(C)COc3ccc(OC)c(c32)C1 | 31.49
90 | O=C(Cn1ccc2ccccc21)N1CCC(Oc2cnccn2)CC1 | 24.96
91 | COc1ccc(CN2CC(=O)N(c3ccc(C)cc3)CC2C)cc1O (stereo not drawn) | 5.464
92 | CN(Cc1ccc(CCC(C)(C)O)cc1)CC1(CO)CC1 | 3.977
93 | Cc1ccc(NC(=O)CNc2ccccc2C(N)=O)c(C)c1 | -11.67
94 | CCC(=O)Nc1ccc2c(c1)C1(CCOCC1)CN2CCF.O=C(O)C(F)(F)F | 2.387
95 | CN(Cc1ncc[nH]1)c1nc(-c2ccccn2)nc2c1CCNCC2 | 56.27
96 | CSCCCN1CCN(c2ccc(Cl)cn2)CC1 | 62.54
97 | OCC(CO)N1CCCC(Cc2ccnc(Nc3ccccn3)c2)C1 (stereo not drawn) | 10.34
98 | O=C(O)c1cc(-c2ccn(CC3CC3)n2)n2ccccc12 | 99.83
99 | O=C(OCc1ccccc1)c1cccc(NC(=O)C2COCCO2)c1 (stereo not drawn) | -2.465
100 | COc1ccc(CCN(C)C(=O)c2cc(C(C)=O)c[nH]2)cc1OC | -7.568
101 | Cn1ncc2c(NCCOc3ccc(F)cc3)nc(C3CCCC3)nc21 | 105.9
102 | COCCNc1ccc(CC2CCCN(C3CCCC3)C2)nn1 (stereo not drawn) | 39.43
103 | CC(C)(C)C(=O)NCCC(=O)NC(C)(C)c1ccc2c(c1)OCO2 | 11.96
